The source of these data is PubChem BioAssay AID504558 (Broad Institute, 2011).

Each structure is given as a SMILES string. The whole screen tested about 350,000 compounds, of which about 2,400 (0.69%) were called active. Rule as the data show it: active = inhibition above about 41%; inconclusive = no clear call, values can overlap the other calls; inactive = below that. Shown is part of a subset that was picked to be rich in actives.

This assay can be described thus: EBV LMP1-driven NF-kappaB luciferase reporter inhibitors, primary screen, cell-based, luminescence, single point (AID 504558).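 Also: 0% = neutral control wells and 100% = reference inhibitor control.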 Conditions: LMP1-induced NF-kappaB luciferase reporter cells, at 12.5 µM, stronger effect = higher value.
Take `Cc1ccnc(NC(=O)Cn2ccc([N+](=O)[O-])n2)c1`: the inhibition (commonly the change of the read-out against control, counted positive when it falls) was 53.9% (active).

For the compound `O=C(CSCc1ccccc1)N1CCc2ccccc21`, the inhibition was -29.9% (inactive). With `C[C@@H]1CN([C@H](C)CO)C(=O)CCCn2nncc2CO[C@@H]1CN(C)S(=O)(=O)c1cccc(C#N)c1`, the inhibition was 1.72% (inactive). In the case of `COc1ccc(/C=C2\CCc3ccccc3C2=O)c(OC)c1OC`, the inhibition was -2.98% (inactive). Then `CC(=O)c1ccc(S(=O)(=O)N2CCN(C(=O)/C=C/c3ccc4ccccc4n3)CC2)cc1`, with -1.62% (inactive). Regarding `O=C(c1cc(-c2cccc(O)c2)on1)N1CCc2ccccc2C1`, the inhibition is -0.0205% (inactive). Then `COc1cc2ccccc2cc1C(=O)N1CCOCC1`, with 25.1% (inactive); and `C[C@H]1CN([C@@H](C)CO)C(=O)c2cc(-c3ccccc3F)cnc2O[C@H]1CN(C)C(=O)C1CCOCC1`, with -4.67% (inactive); and `CCOC(=O)/C(=C\c1ccc([N+](=O)[O-])cc1)C(=O)c1cc(C(C)=O)c(Nc2ccccc2)s1`, with 55.7% (active). Turning to `O=C1CCCN2N=C(SCC(=O)Nc3ccc(Br)cc3)SC2=N1`, the inhibition is 46.9% (active). To `CC(=O)Nc1c(-c2ccc(C)cc2)nc2ccc(Cl)cn12` belongs 6.02% (inactive); to `CC1=C(C(=O)Nc2cccc(C(=O)NCC(C)c3ccccc3)c2)SCCO1` (stereo not drawn), -2.25% (inactive); to `Cc1cccc(NC(=O)COc2ccc(Br)cc2C)n1`, -11.9% (inactive). In the case of `C[C@H]1CN([C@@H](C)CO)C(=O)CCCn2cc(nn2)CO[C@@H]1CN(C)S(=O)(=O)c1cccs1`, the inhibition was 5.02% (inactive). To `COc1cccc(OCC(=O)NCCS(=O)(=O)N2CCN(c3ccccc3)CC2)c1` belongs 1.31% (inactive); to `COc1ccc(C(CNC(=O)c2ccc(OCc3cscn3)cc2)N2CCCC2)cc1` (stereo not drawn), -12% (inactive); to `Cc1ccccc1-n1nc(C)c2cc(C(=O)NC3CC3)sc21`, 48.8% (active).

`O=C(OC12CC3CC(CC(C3)C1)C2)c1ccc(NCc2cc(O)ccc2O)cc1`: the inhibition was 44.1% (active). Then `CCOC(=O)c1c(C)[nH]c(C)c1C(=O)COC(=O)/C=C/c1cccc([N+](=O)[O-])c1`, with 7.29% (inactive). Consider `CN(c1ccc2nc3ccccc3c(=O)n2n1)C1CCCCC1`, for which the inhibition is 76% (active). To `Cc1ccc(NC(=O)c2cccc(S(=O)(=O)N3CCCc4ccccc43)c2)nc1` belongs 16.9% (inactive); to `O=C(OCC(=O)N1CCCCCC1)c1cccc(Cl)c1Cl`, -36.1% (inactive).

On to `C[C@H]1CN([C@@H](C)CO)C(=O)CCCn2cc(nn2)CO[C@@H]1CN(C)S(=O)(=O)c1cccc(C#N)c1`, for which the inhibition was -4.24% (inactive).

With `CCc1nnc(NC(=O)c2ccco2)s1`, the inhibition is -0.797% (inactive). Regarding `Nc1ccc(S(=O)(=O)NC(=O)c2ccccc2)cc1`, the inhibition was 5.43% (inactive). Consider `COc1cc(SC)ccc1C(=O)Nc1nc(C)cs1`, for which the inhibition was 77% (active). Consider `Cc1ccc(OCCCC(=O)Nc2ccc3c(c2)OCCO3)cc1`, for which the inhibition was 8.28% (inactive). On to `COc1cc2ccccc2cc1C(=O)Nc1ccccc1C`, for which the inhibition was -76.9% (inactive). With `COc1cccc(-c2nnc(NC(=O)c3ccc(S(=O)(=O)N(CC(C)C)CC(C)C)cc3)o2)c1`, the inhibition was 44.9% (active). For the compound `COc1cccc(/C=N\Nc2nncc(-c3ccccc3)n2)c1`, the inhibition is -5.65% (inactive).

In the case of `Cc1ccc([C@H]2C[C@H](O)[C@@H](n3cc(COC(=O)c4ccccc4)nn3)CN2C(=O)C2CCCCC2)cc1`, the inhibition was 7.15% (inactive). For `COc1ccc(NC(=O)/C(Cl)=C(/Cl)S(=O)Cc2ccc(C)cc2)cn1` (stereo not drawn), the inhibition was 94.5% (active).

On to `CCc1ccccc1OCC(=O)Nc1nnc(C2CC2)s1`, for which the inhibition was -2.82% (inactive). For `COCCCN1C(=O)C(CC(=O)NCc2cccs2)CC(C(=O)N2CCOCC2)=C1C` (stereo not drawn), the inhibition is -3.59% (inactive).

For the compound `O=C(CCN1CCN(C/C=C/c2ccccc2)CC1)Nc1ccccc1Cl`, the inhibition was 5.35% (inactive). On to `COc1ccc2c(c1OC)C(=O)OC2Nc1nc(-c2ccccc2)cs1` (stereo not drawn), for which the inhibition is 22.9% (inactive). On to `CN(C)/C=C1\C=C(c2ccccc2)OC1=O`, for which the inhibition is -8.13% (inactive). For the compound `CC1=C(C(=O)N2CCOCC2)CC(CC(=O)NCC2CCCCC2)C(=O)N1Cc1ccc(F)cc1` (stereo not drawn), the inhibition is -0.637% (inactive). To `CNC(=S)Nc1ccc([N+](=O)[O-])cc1` belongs -10.6% (inactive); to `CC1=C(C(=O)N(C)C)CC(CC(=O)NCCc2ccccn2)C(=O)N1CCC1=CCCCC1` (stereo not drawn), 1.75% (inactive); to `COc1cccc(CNc2nc(C(F)(F)F)nc3ccccc23)c1`, -0.361% (inactive). Consider `Cc1ccc(-c2nnn(CC(=O)N(CCO)C(C(=O)NC(C)(C)C)c3ccncc3)n2)cc1` (stereo not drawn), for which the inhibition is -24.9% (inactive). In the case of `CC(C)n1ncc2c(C(=O)N3CCN(Cc4cccs4)CC3)cc(C3CC3)nc21`, the inhibition is -5.29% (inactive). `CSc1ncnc2c1ncn2CCCNCC1CCCCC1`: the inhibition was 3.66% (inactive). As to `COc1ccc(CN2C(=O)C(CC(=O)NCCCCc3ccccc3)CC(C(=O)N3CCOCC3)=C2C)cc1` (stereo not drawn), the inhibition was -8.73% (inactive). As for `Cc1cccc(C(=O)OCC(=O)Nc2sccc2C(N)=O)c1C`, the inhibition was -0.574% (inactive). Regarding `Cc1ccc(-c2ccc(CN3C(C)C(=O)N(Cc4cn(CCC5OCCCO5)nn4)CCS3(=O)=O)cc2)cc1` (stereo not drawn), the inhibition is 3.6% (inactive). As for `CC(C)c1cc(N=O)cc(C(C)C)c1O`, the inhibition was 11.3% (inactive). In the case of `CC(C)n1cnc2c(Nc3cccc(Cl)c3)nc(N(CCO)CCCO)nc21`, the inhibition is -2.02% (inactive). To `C=C(C)C(=O)O[C@H]1C/C(C)=C\C(=O)/C=C(\C)[C@H](O)[C@@H]2OC(=O)C(=C)[C@@H]21` belongs 88.8% (active); to `O=C(O)CC(SCC(=O)Nc1ccc(Br)cc1)C(=O)O` (stereo not drawn), -3.51% (inactive). For the compound `Cc1cc(N/N=C\c2ccc(Br)cc2)nc(-n2nc(C)cc2C)n1`, the inhibition is 47.1% (active).

With `S=C(NN=Cc1ccccn1)Nc1ccccn1`, the inhibition is 76.3% (active). For the compound `CCCCCCN1C[C@@H](O)[C@H](n2cc(COC(=O)c3ccccc3)nn2)C[C@@H]1c1ccc(Cl)cc1`, the inhibition is 1.86% (inactive). On to `CCc1c(N=O)c(-c2ccccc2)n(O)[n+]1[O-]`, for which the inhibition was -1.78% (inactive). In the case of `CCN1C(=O)[C@H]2[C@@H](c3ccccc3)N[C@]3(CCCN(Cc4ccc(C)cc4)C3=O)[C@H]2C1=O`, the inhibition is -1.4% (inactive). In the case of `COC(=O)c1[nH]c2ccccc2c1NC(=O)CN1CCCc2ccccc21`, the inhibition is -17.6% (inactive). On to `CCn1c(SCC(=O)N2CCCC2=O)nc2ccccc21`, for which the inhibition was 6.54% (inactive). Take `CCCNC(=O)C1CC(=O)N(c2ccc(OCc3ccccc3)cc2)C1` (stereo not drawn): the inhibition is -15.7% (inactive). Then `O=C(CSc1ccc(-c2ccco2)nn1)NCc1ccc2c(c1)OCO2`, with -3.64% (inactive). For `O=C(CSc1nc2cc3c(cc2c(=O)n1CCC1=CCCCC1)OCO3)NCc1ccco1`, the inhibition was 44.3% (active).

As to `CCC(C)NC(=O)CCCc1ccccc1` (stereo not drawn), the inhibition was -18% (inactive).

Turning to `COc1ccc(-c2ccc(CN3C(CC(C)C)C(=O)N(Cc4cn(CC5CCCCC5)nn4)CCS3(=O)=O)cc2)cc1` (stereo not drawn), the inhibition is 17.4% (inactive). Regarding `COc1ccc(CCNC(=O)CN(c2ccccc2)S(=O)(=O)c2ccccc2)cc1`, the inhibition is -10.2% (inactive). As for `CC(C)OCC(O)CN1CCN(C(c2ccccc2)c2ccccc2)CC1` (stereo not drawn), the inhibition was -3.08% (inactive).

Turning to `Cc1ccc(CN(C)C[C@@H]2OCc3cnnn3CCCC(=O)N([C@@H](C)CO)C[C@H]2C)cc1`, the inhibition was 0.256% (inactive). Regarding `O=C(C[n+]1ccccc1)N/N=C/c1ccc(O)cc1`, the inhibition was 45.7% (active). Turning to `CCN(CC)C(=O)C(C)N1c2cccc3cccc(c23)S1(=O)=O` (stereo not drawn), the inhibition was 11.1% (inactive). Turning to `Cc1ccc(C(=O)OCC(=O)NC2CCCCCCC2)cc1C`, the inhibition was 7.43% (inactive).

On to `C[C@@H]1CN([C@H](C)CO)S(=O)(=O)c2ccc(C#C[C@@H](C)O)cc2O[C@@H]1CN(C)Cc1ccc(-c2ccccc2)cc1`, for which the inhibition was -5.47% (inactive). To `O=C1c2ccccc2-c2ccccc2NC1O` (stereo not drawn) belongs 5.68% (inactive). Consider `CC(=NNC(N)=O)C1CC2CCC1CC2` (stereo not drawn), for which the inhibition is 4.52% (inactive). Then `COc1ncnc2c1ncn2CCCNCCN1CCOCC1`, with -1.37% (inactive); and `S=C(Nc1cccnc1)Nc1ccccn1`, with -5.41% (inactive).

Consider `Cc1nc2ccccc2c(C(=O)O)c1-c1ccccn1`, for which the inhibition was 3.33% (inactive).

In the case of `Cc1nonc1C(=O)N/N=C/c1ccc(O)cc1`, the inhibition is -10.7% (inactive). On to `C[C@@H]1CCCCO[C@H](CN(C)Cc2ccccc2)[C@@H](C)CN([C@H](C)CO)C(=O)c2cc(NS(=O)(=O)c3ccc(Cl)cc3)ccc2O1`, for which the inhibition is -0.347% (inactive). Consider `O=C(COc1ccc(Cl)cc1Cl)N/N=C/c1ccccn1`, for which the inhibition is 19.3% (inactive). Then `O=C(CSc1ncn[nH]1)Nc1nc2c(F)c(F)c(F)cc2s1`, with -1.34% (inactive); and `CCOC(=O)c1c(NC(=O)COC(=O)c2ccc(S(=O)(=O)C(F)F)cc2)sc(C(=O)N(C)C)c1C`, with 1.83% (inactive).

With `CC(/C=N/NC(=O)c1cc(-c2ccc3ccccc3c2)n[nH]1)=C\c1ccco1`, the inhibition is -39.1% (inactive). On to `O=C(NCCOc1ccccc1)c1ccccc1F`, for which the inhibition is -2.63% (inactive). Turning to `Cc1ccc(C(=O)Nc2sc(Cc3ccc4c(c3)OCO4)c(C)c2C(N)=O)cc1`, the inhibition is 81% (active).
